Values without a mark were called inactive.
system: Caenorhabditis elegans L1 (N2); assay: survival and reproduction score of C. elegans L1 (0: 0-10 living worms, 1: 11-20, 2: 21-50, 3: >50, 4: overgrown) (score 0-4); higher = more worms, less nematicidal, active = 1 or less; extreme values may be limits of the assay; conditions: 60 µM; 6 days; temperature: 20 °C
Method in brief: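 After compound was pinned to 60 µM final (0.6% v/v DMSO) into wells with roughly 20 synchronized C. elegans N2 L1s and E. coli HB101 in liquid NGM, the sealed 96-well plates were shaken at 200 rpm for 6 days at 20 °C. Under a dissection microscope, survival and reproduction were graded ordinally by living worms per well. A grade of 0 stood for 0–10 worms and 4 for overgrown, starved wells; two biological replicates were averaged.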

Compound | survival and reproduction score
COc1nc(-c2ccc(C)cc2)ccc1-c1noc(C)n1 | 4
COc1nc(-c2ccccc2)ccc1-c1noc(C(C)C)n1 | 4
Cc1ccc(-c2noc(COc3ccc(Cl)cc3)n2)cc1 | 4
Brc1ccccc1-c1nc(-c2ccccn2)no1 | 2
CC(C)C(=O)Nc1ccccc1-c1nc(-c2ccncc2)no1 | 4
Cc1cc(OCc2nc(-c3ccccc3)no2)ccc1Br | 4
Brc1ccc(CSc2nnc(-c3ccco3)o2)cc1 | 0 (active)
CCc1ccc(C(=O)Nc2ccccc2-c2nc(-c3ccncc3)no2)cc1 | 4
Cc1ccc(OCc2nc(-c3ccc4c(c3)OCO4)no2)cc1C | 4
Cc1cccc(-c2noc(-c3cccc(Br)c3)n2)c1 | 4
Clc1ccc(CSc2nnc(-c3ccccc3)o2)c(Cl)c1 | 4
COc1ccccc1-c1nc(-c2ccc(Cl)cc2Cl)no1 | 4
N#Cc1ccc(OCc2nc(-c3cccs3)no2)cc1 | 4
O=C(CSc1nnc(-c2ccc(Cl)cc2)o1)NCc1ccccc1 | 4
CNC(=O)c1ccccc1-c1nc(-c2ccc(Cl)cc2)no1 | 4
COc1ccc(-c2noc(COc3ccc(Cl)cc3)n2)cc1 | 4
CC(=O)Nc1c(C)ccc(CNC(=O)CSc2nnc(-c3ccc(C(C)(C)C)cc3)o2)c1C | 4
Brc1ccc(-c2noc(-c3cccs3)n2)cc1 | 0 (active)
Cc1cc(Br)ccc1OCc1nc(-c2ccccn2)no1 | 4

Compound | survival and reproduction score
CCOc1ccc(-c2nc(-c3ccccc3)no2)cc1 | 4
CCOc1ccccc1-c1nnc(SCC(=O)N2CCC(C)CC2)o1 | 4
Clc1ccc(OCc2nc(-c3cccnc3)no2)c(Cl)c1 | 4
Cc1ccccc1-c1nnc(SCC(=O)Nc2cc(C(F)(F)F)ccc2N2CCOCC2)o1 | 4
O=C(CSc1nnc(-c2ccco2)o1)Nc1cccc2ccccc12 | 4
Cc1ccc(-c2noc(-c3ccc(Br)cc3)n2)cc1 | 4
Cc1ccc(-c2noc(-c3ccco3)n2)s1 | 0 (active)
Clc1ccccc1-c1noc(COc2ccc(Br)cc2)n1 | 4
CC(=O)Nc1ccc(-c2nnc(SCc3ccccc3)o2)cc1 | 4
CCN(CC)C(=O)CSc1nnc(-c2cccc(Cl)c2)o1 | 4
COc1cccc(-c2noc(COc3ccc(C)c(C)c3)n2)c1 | 4
CC(C)(C)c1ccc(-c2nc(-c3ccncc3)no2)cc1 | 0 (active)
Cc1ccc(-c2noc(-c3ccc(C)cc3Cl)n2)cc1 | 4
O=C(CSc1nnc(-c2ccc(Br)cc2)o1)NC1CCCC1 | 4
c1cc(-c2noc(C34CC5CC(CC(C5)C3)C4)n2)ccn1 | 4
O=C(CSc1nnc(-c2cccc(F)c2)o1)Nc1ccccc1C(=O)c1ccccc1 | 4
CC(C)(C)C(=O)Nc1ccccc1-c1nc(-c2ccncc2)no1 | 4
COc1ccccc1-c1nnc(SCC(=O)Nc2nc(C)cs2)o1 | 4
CCOc1cc(-c2nc(-c3ccc(OC)cc3)no2)cc(OCC)c1OCC | 4
